# From PubChem BioAssay AID463173 (ICCB-Longwood Screening Facility, Harvard Medical School, 2010)
# The campaign covered roughly 52,000 compounds. About 4,300 (8.3%) were called active. This is one part of a sample in which actives are shown more often than they occur. A number with no mark means an inactive call. Rule as the data show it: active = survival mostly below about 52% (no sharp cut-off); inactive = mostly above about 56%.
# System: DeltatarO mutant
# Test: growth inhibition of S. aureus wild type versus tarO mutant, primary screen, teichoic acid synthesis inhibitors, RN4220, OD600 (AID 463173)
# Conditions: OD600, 18 h, hits give low values, screened at 18.75 µg/mL (by protocol)
row,SMILES,survival
1,CC1N=C2c3ccccc3N=C(SCC(=O)NCCc3ccc(Cl)cc3)N2C1=O (stereo not given),80%
2,Cc1ccc(OCCCC(=O)Nc2sc3c(c2C(N)=O)CCCC3)cc1,53%
3,O=C(c1cccn1-c1nnc(N2CCCCC2)s1)N1CCN(c2ccccc2)CC1,0% (active)
4,COc1cccc(NC(=O)Cn2c(=O)n(-c3ccc(C)cc3)c(=O)c3ccc(C(=O)NCc4ccco4)cc32)c1,80%
5,CCOc1ccc(N2CC(NC(=O)c3ccc(S(=O)(=O)N4CCCC4)cc3)CC2=O)cc1 (stereo not given),87%
6,Cc1cc(C)cc(Oc2nc3c(c(=O)n(C)c(=O)n3C)n2Cc2ccc(F)cc2)c1,76%
7,CCc1nnc(NC(=O)c2nc(S(=O)(=O)Cc3cccc(C)c3)ncc2Cl)s1,31% (active)
8,COc1ccccc1CC(=O)Nc1ccc2nc(N3CCC(C)CC3)cc(C)c2c1,61%
9,Cc1cc(=O)[nH]c(SC(C)C(=O)Nc2ccccc2)n1 (stereo not given),90%
10,CCCSc1ncc(Cl)c(C(=O)N2CCN(c3ccc(OC)cc3)CC2)n1,49%
11,Clc1ccccc1CNc1nc2ccccc2c2nc(-c3ccccc3)nn12,108%
12,Cc1cccc(N2CCN(S(=O)(=O)c3ccc4oc(=O)c5ncn(C)c5c4c3)CC2C)c1 (stereo not given),77%
13,COc1ccc(CCNC(=O)C(=O)NCC(c2cccs2)S(=O)(=O)c2cccs2)cc1 (stereo not given),78%
14,CCOc1ccc(CCNC(c2nnc(-c3ccccc3)o2)c2ccccc2Cl)cc1OCC (stereo not given),1% (active)
15,CCOc1ccc(-c2cc(C)n3nc(C(=O)Nc4cc(Cl)ccc4O)cc3n2)cc1,62%
16,O=C(COc1ccc(F)cc1)Nc1nnc(S(=O)(=O)N2CCc3ccccc32)s1,17% (active)
17,Cc1cccc(Cn2c(SCc3ccc(C(=O)NCc4ccccc4F)cc3)nc3cccnc32)c1,98%
18,COc1nnc(-c2ccc(N3CCCCC3)c(NC(=O)c3ccccc3Cl)c2)c2ccccc12,-1% (active)
19,CCCCCN1C(C(=O)c2ccccc2)=C(NC(=O)c2ccc(OC)cc2)c2ccccc2S1(=O)=O,57%
20,COc1ccccc1N1CCN(C(=O)c2oc3ccccc3c2NC(=O)C(C)Oc2ccccc2)CC1 (stereo not given),69%
21,COc1ccc(CNCCC(c2ccc(C)cc2)c2ccco2)cc1 (stereo not given),64%
22,O=S(=O)(c1ccc(-c2cnc(C3CC3)o2)cc1)N1CCN(c2ccccc2F)CC1,87%
23,CCSc1nc2ccc(N)cc2s1,108%
24,Cc1ccc([N+](=O)[O-])c(Oc2ncnc3c2oc2ccccc23)c1,101%

row,SMILES,survival
1,Cc1cc(OCC(=O)Nc2cc(-c3nc4ccccc4[nH]3)ccc2C)ccc1Cl,96%
2,CCc1nnc2c3ccccc3nc(Nc3ccc(F)c(Cl)c3)n12,62%
3,CCOc1ccccc1CNC(=O)c1nc(-c2ccc(Cl)cc2)n2c1CCCCC2,67%
4,O=C(c1ccccc1F)N1CCC(c2nc3c(nnn3Cc3cccc(F)c3)c(=O)[nH]2)CC1,47%
5,C/C(Cc1nc2ccccc2[nH]1)=N/Nc1ccccc1,2% (active)
6,CCOC(=O)c1cc(S(=O)(=O)N2CCN(c3ccc(OC)cc3)CC2)[nH]n1,128%
7,Cc1csc2nc(COC(=O)c3ccccc3NC(=O)c3ccc(F)cc3)cc(=O)n12,55%
8,COc1cccc(C2c3c(-c4ccccc4O)n[nH]c3C(=O)N2CCc2ccc(OC)c(OC)c2)c1 (stereo not given),8% (active)
9,Cc1ccc(Nc2c(-c3ccc(Cl)cc3)nc3sccn23)c(C)c1,47%
10,Cc1ccc(NC(=O)c2ccc(-c3cccc(Cl)c3C)o2)cc1,1% (active)
11,Cc1ccc(NC(=O)CSc2nc(-c3cccs3)cc(C(F)(F)F)n2)cc1C,155%
12,CC1=C(C(=O)Nc2ccccc2)C(c2ccc[nH]2)n2ncnc2N1 (stereo not given),20% (active)
13,CCc1ccc2oc(-c3ccc(C)c(NC(=O)c4ccc(C#N)cc4F)c3)nc2c1,74%
14,Cc1ccc(-c2nc3ccccn3c2Nc2ccc3c(c2)OCO3)cc1,73%
15,Cc1ccc(CNC(=O)c2c[nH]n3c(=O)c(Cc4ccc(F)cc4Cl)c(C)nc23)cc1,-13% (active)
16,O=C(c1nc(-c2ccc(Cl)cc2)n2c1CCCCC2)N1CCN(c2ccccc2)CC1,88%
17,Cc1ccc(S(=O)(=O)c2nc(-c3cccc(C)c3)oc2N2CCN(c3ccccc3)CC2)cc1,114%
18,CCc1nnc2c(N3CCN(c4cc(Cl)ccc4C)CC3)nc3ccccc3n12,-5% (active)
19,O=C(Nc1ccc(OC(F)(F)F)cc1)C1CCCN(S(=O)(=O)c2cccc3nonc23)C1 (stereo not given),96%
20,CCN(CC)S(=O)(=O)c1ccc2oc(C(=O)Nc3ccc(Br)cc3F)c(C)c2c1,69%
21,COc1ccc(-c2cc(C)no2)cc1S(=O)(=O)N1CCOc2ccccc21,73%
22,CCCc1ccc(OCC(=O)Nc2sc(C(=O)OCC)c(C)c2C(=O)OCC)cc1,82%
23,O=C(NC1CCCCC1)c1cccs1,107%
24,CN(c1ccccc1)S(=O)(=O)c1nnc(NC(=O)c2ccco2)s1,47%

row,SMILES,survival
1,Cc1c(Cl)cccc1NC(=O)NCCOCCn1c(=O)oc2ccccc21,51%
2,Cc1cc(NS(=O)(=O)c2ccc(NC(=O)COc3ccc(Br)cc3C)cc2)no1,32% (active)
3,COc1cccc(OCc2nc3ccccc3n2CCOc2ccccc2)c1,35% (active)
4,COc1ccc(-c2nc3ccccc3n2Cc2ccc(Cl)cc2)cc1,6% (active)
5,CCOc1ccc(C(=O)/C=C/c2cn(CC(O)CN3CCc4ccccc43)c3ccccc23)cc1 (stereo not given),56%
6,CCc1ccc2oc(C(=O)N(Cc3ccc(N(C)C)cc3)Cc3ccco3)c(C)c2c1,71%
7,CCCOc1ccc(CNC(=O)c2cc3oc4ccccc4c3n2C)cc1,73%
8,COc1ccc(CCNC(=O)CCc2c(C)nc3c(c(C)nn3-c3ccc(C)c(C)c3)c2C)cc1OC,57%
9,CCOc1ccc(CNC(=O)c2cnc3sc(N4CCCCCC4)nn3c2=O)cc1OC,83%
10,O=C(O)c1cc(NC2(c3ccccc3)C(=O)c3ccccc3C2=O)ccc1Cl,87%
11,CC(=O)N1CCCc2cc(S(=O)(=O)N3CCC(C(=O)NC4CCCCC4)CC3)ccc21,94%
12,Cc1cccc(NC(=O)CSc2nc(-c3cccs3)nc3cc(=O)[nH]n23)c1,87%
13,CCOC(=O)c1cnc2ccc(OCC)cc2c1N1CCN(c2ccccc2F)CC1,0% (active)
14,CC(C)CC(C(=O)NCc1ccc(F)cc1)N1Cc2ccccc2C1=O (stereo not given),88%
15,CCOc1ccc(-c2nc(CSCC(=O)NCc3ccc(Cl)cc3)c(C)o2)cc1,95%
16,COc1ccc(-c2nc(CSCC(=O)NCCc3ccccc3)c(C)o2)cc1,86%
17,CCc1ccc(-n2c(N3CCN(c4ccc(F)cc4)CC3)nc3ccccc3c2=O)cc1,83%
18,CCOC(=O)c1c(NC(=O)CCCOc2ccc(Cl)cc2)sc2c1CCC2,17% (active)
19,O=C1C2C3C=CC(C3)C2C(=O)N1CCN1CCN(S(=O)(=O)c2ccc(Br)cc2)CC1 (stereo not given),60%
20,COc1ccc(C(=O)c2cn(Cc3ccccc3OC)c3cc4c(cc3c2=O)OCO4)cc1,95%
21,COc1ccccc1N1CCN(c2nc3ccc(C)cc3nc2-n2nc(C)cc2C)CC1,-5% (active)
22,Cc1cc(S(=O)(=O)N2CCCC2)ccc1-n1cnnn1,113%
23,Cc1ccc(CCNC(=O)Cn2nc(C)c3c(C)n(-c4ccc(C)cc4)nc3c2=O)cc1,79%
24,Cc1ccc(-c2nc(CSc3nnc(C)n4c3cc3occc34)c(C)o2)cc1,72%

row,SMILES,survival
1,O=C(C1CCN(c2ncnc3c2nc2n3CCCCC2)CC1)N1CCN(c2cccc(Cl)c2)CC1,64%
2,CCOc1ccc(-n2c(=O)c3c(C)c(C)sc3n(Cc3ccccc3C)c2=O)cc1,85%
3,CCCN(CCC)S(=O)(=O)c1ccc(C(=O)Nc2cccc(-c3nc4ccccc4[nH]3)c2)cc1,99%
4,CCn1c(CNC(=O)C23CC4CC(CC(C4)C2)C3)nnc1SCC(=O)Nc1ccc(C)cc1,60%
5,Cc1ccc(-c2nnc(SCC(=O)N3CCc4ccccc43)o2)cc1,95%
6,CCOC(=O)c1ccc(NC(=O)c2ncn(-c3ccccc3)n2)cc1,99%
7,CN(C)c1ccc(-c2noc(C3CC(=O)N(c4ccc5c(c4)OCCO5)C3)n2)cc1 (stereo not given),92%
8,O=C(COc1ccccc1)N(Cc1cccnc1)c1nc2c(F)cc(F)cc2s1,84%
9,c1ccc(CSc2nc3ncccc3[nH]2)cc1,93%
10,CCC(C(=O)N1CCN(c2ccccn2)CC1)c1ccccc1 (stereo not given),75%
11,COc1ccc(-n2nc(C(=O)N3CCC(C)CC3)c3c4ccccc4n(C)c3c2=O)cc1Cl,87%
12,COC(=O)c1scc(-c2ccc(C)cc2)c1S(=O)(=O)Nc1cc(C)ccc1OC,75%
13,COc1ccc(S(=O)(=O)N2CCN(C)CC2)c(Cl)c1Cl,75%
14,O=C(NCCc1ccccc1)c1ccc2c(c1)N(Cc1ccc(F)cc1)C(=O)c1ccccc1S2,99%
15,CCCOc1ccc(C(=O)Nc2cc(-c3nc4ccccc4[nH]3)ccc2C)cc1,44% (active)
16,O=C(Cn1c(=O)nc(-c2ccccc2)c2cc(Cl)ccc21)NCc1ccccc1,83%
17,COC(=O)C1=C(c2ccccc2)c2ccccc2S(=O)(=O)N1CC(=O)Nc1ccccc1Cl,37%
18,CN(C)S(=O)(=O)N(CC(=O)NCCSc1ccc(Cl)cc1)c1ccccc1,50%
19,Cc1ccc(N(C)C(=O)C2CCN(S(=O)(=O)c3cn(C)cn3)CC2)cc1,37% (active)
20,CCOC(=O)c1nc(Nc2ccccc2OC)c2ccccc2n1,44% (active)
21,COc1ccc(OCCn2cnc3ccccc32)cc1,85%
22,CCOc1ccc(CC(=O)Nc2cccc(-c3nc4cccnc4s3)c2C)cc1,90%
23,COc1ccc(CCNC(=O)Cn2c(-c3cccs3)cc3cc(F)ccc32)cc1OC,83%
